We go through nine compounds from PubChem BioAssay (Tox21).

Records with an inconclusive call do not appear. Active and inactive are the calls of the source. Unless noted, calls follow the shape of the dose curve; as a rule, active = well fitted curve in the direction sought with a large enough effect in the repeat runs; inconclusive = weak or mixed curves; inactive = no such curve, though single readings can be large; an effect the other way counts as inactive or inconclusive.

A short description of assay [1]: qHTS assay to identify small molecule antagonists of the thyroid receptor (TR) signaling pathway (AID 743065). Also: series mostly up to about 70 µM; nearly all actives have a fitted effect of over 55% in size. An outline of the steps:
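Antagonism measured as loss of luciferase signal in GH3 cells stably carrying a TRE-luciferase reporter, co-treated with compound and T3 (1 nM final) for 23.5 h at 37 C. Viability was read in the same well by CellTiter-Fluor.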
(In general: In qHTS, concentration-response curves come from the screen itself.)

The subject of assay [2] is thyroid hormone receptor (rat, GH3 cells). The experiment in a line: qHTS assay to identify small molecule agonists of the thyroid receptor (TR) signaling pathway (AID 743066; calls by dose curve).
Assay [3] can be described thus: qHTS assay to identify small molecule antagonists of the estrogen receptor alpha (ER-alpha) signaling pathway - cell viability counter screen (AID 743074; calls by dose curve;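 also: HEK293 cells carrying ER-alpha-UAS-bla reporter stimulated with 17beta-estradiol; nearly all actives have a fitted effect of over 45% in size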).
Assay [4] in a line: qHTS assay to identify small molecule antagonists of the estrogen receptor alpha (ER-alpha) signaling pathway using the BG1 cell line - cell viability counter screen (AID 743081).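 Also: compound given together with 17beta-estradiol as the ER stimulus; series mostly up to about 70 µM; nearly all actives have a fitted effect of over 45% in size.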
In a further assay the target is Aromatase (Homo sapiens) (UniProt P11511). The experiment in a line: qHTS assay to identify aromatase inhibitors (AID 743083). Also: series mostly up to about 70 µM; nearly all actives have a fitted effect of over 55% in size.
A short description of assay [5]: qHTS assay to identify aromatase inhibitors - cell viability counter screen (AID 743084).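 Also: cells stimulated with testosterone during compound exposure; nearly all actives have a fitted effect of over 55% in size.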
Assay [6] concerns the target Aryl hydrocarbon receptor (Homo sapiens) (UniProt P35869). As to the kind of experiment: qHTS assay to identify small molecule that activate the aryl hydrocarbon receptor (AhR) signaling pathway (AID 743085). Also: nearly all actives have a fitted effect of over 15% in size. Also: potency is read from the fitted curve at half-maximal effect.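 As to activation: HG2L7.5c1 human HepG2 liver cells with stably integrated DRE-driven firefly reporter; series mostly up to about 70 µM.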 An outline of the steps: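 Reporter assay in engineered HepG2 line HG2L7.5c1, whose plasmid carries twenty dioxin responsive elements upstream of firefly luciferase. Treatment lasted 24 h at 37C; ONE-Glo luminescence gauged induction.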

Assay [7] can be described thus: qHTS assay to identify small molecule that activate the aryl hydrocarbon receptor (AhR) signaling pathway - cell viability counter screen (AID 743086).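 Also: HepG2 liver cells carrying the AhR DRE luciferase reporter; series mostly up to about 70 µM; nearly all actives have a fitted effect of over 45% in size.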 An outline of the steps:
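Cytotoxicity counter screen: CellTiter-Fluor signal (30 min, 37 C) in 4000 HepG2 cells/well carrying the DRE-luciferase reporter, following 24 h compound exposure at 37 C.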

The target in assay [8] is Peroxisome proliferator-activated receptor gamma (Homo sapiens) (UniProt P37231). As to the kind of experiment: qHTS assay to identify small molecule agonists of the peroxisome proliferator-activated receptor gamma (PPARg) signaling pathway (AID 743094; active = well fitted activation curve with a large enough effect in the signal ratio in the repeat runs, not every such curve was filed as active; the % refers to the signal ratio). An outline of the steps:
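GeneBLAzer PPARg UAS-bla HEK293H cells carrying a stably integrated beta-lactamase reporter were pre-incubated 5 h at 37C, then exposed to compounds in DMSO for 17 h at 37C; LiveBLAzer B/G FRET substrate was added for 1 h at room temperature and fluorescence read.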

Assay [9] can be described thus: qHTS assay for small molecule agonists of the antioxidant response element (ARE) signaling pathway (AID 743202; active = well fitted activation curve with a large enough effect in the signal ratio in the repeat runs, not every such curve was filed as active; the % refers to the signal ratio). In short, it runs like this:
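An ARE-responsive beta-lactamase gene stably integrated in HepG2 cells serves as reporter. After 5 h plating and 16 h compound incubation at 37 C, fluorescence of the B/G FRET substrate was measured.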

Assay [10] in a line: qHTS assay for small molecule agonists of the antioxidant response element (ARE) signaling pathway - cell viability counter screen (AID 743203; calls by dose curve; also: nearly all actives have a fitted effect of over 55% in size). In short, it runs like this:
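CellSensor ARE-bla HepG2 cells, 2,000 per well, rested 5 hrs at 37C/5% CO2, then exposed to compound in DMSO for 16 hrs; viability read as CellTiter-Glo luminescence after 30 min at room temperature, in the reporter wells.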

The nature of assay [11]: qHTS assay for small molecule activators of the heat shock response signaling pathway - cell viability counter screen (AID 743209). Also: nearly all actives have a fitted effect of over 50% in size. In short, it runs like this:
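CellSensor HSE-bla HeLa cells, plated overnight at 37 C/5% CO2, were exposed to compounds in DMSO for 5 h at 37 C. Viability was then read in the same wells by CellTiter-Glo luminescence after 30 min at room temperature.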

A short description of assay [12]: qHTS assay for small molecule activators of the heat shock response signaling pathway (AID 743210; active = well fitted activation curve with a large enough effect in the signal ratio in the repeat runs, with a control signal flat, not every such curve was filed as active; the % refers to the signal ratio;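 also: HeLa cells with beta-lactamase reporter driven by heat shock elements; series mostly up to about 63 µM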). In short, it runs like this:
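In HSE-bla HeLa cells, 5 h compound incubation (37 C) precedes addition of LiveBLAzer B/G substrate; after 2.5 h at room temperature, fluorescence intensity indicates reporter induction.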

Assay [13] has as its target Estrogen receptor (Homo sapiens) (UniProt P03372). As to the kind of experiment: qHTS assay to identify small molecule antagonists of the estrogen receptor alpha (ER-alpha) signaling pathway (AID 743069; active = well fitted curve in the direction sought with a large enough effect in the signal ratio in the repeat runs, not every such curve was filed as active; the % refers to the signal ratio). An outline of the steps:
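Compound effects are measured against 17beta-estradiol stimulation in HEK293 cells with a UAS-controlled beta-lactamase reporter for ER-alpha. Exposure lasts 18 hr at 37C; LiveBLAzer B/G FRET substrate follows for 2 hr at room temperature.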

Assay [14] has the same target. As to the kind of experiment: qHTS assay to identify small molecule agonists of the estrogen receptor alpha (ER-alpha) signaling pathway (AID 743075; calls by dose curve).
Assay [15] concerns the target Peroxisome proliferator-activated receptor gamma (Homo sapiens) (UniProt P37231). The experiment in a line: qHTS assay to identify small molecule antagonists of the peroxisome proliferator-activated receptor gamma (PPARg) signaling pathway (AID 743191; calls by dose curve; also: series mostly up to about 63 µM; nearly all actives have a fitted effect of over 30% in size). In short, it runs like this: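 Beta-lactamase reporter under UAS control in HEK293H PPARg-bla cells; compound treatment 17 h at 37C. Read-out: fluorescence intensity after 1 h room-temperature incubation with LiveBLAzer B/G FRET substrate.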

Assay [16] deals with Estrogen receptor (Homo sapiens) (UniProt P03372). As to the kind of experiment: qHTS assay to identify small molecule agonists of the estrogen receptor alpha (ER-alpha) signaling pathway using the BG1 cell line (AID 743079). Also: nearly all actives have a fitted effect of over 20% in size. Also: potency is read from the fitted curve at half-maximal effect.
Assay [17] is described as follows: qHTS assay to identify small molecule antagonists of the estrogen receptor alpha (ER-alpha) signaling pathway using the BG1 cell line (AID 743080; calls by dose curve;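 also: BG1 cells stimulated with 17beta-estradiol alongside compound; series mostly up to about 70 µM; nearly all actives have a fitted effect of over 25% in size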). An outline of the steps: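 Seeding, 24 h rest, compound transfer from DMSO, 17beta-estradiol addition, 21.5 h incubation, CellTiter-Fluor (30 min, 37 C), then ONE-Glo (30 min, room temperature): this sequence was run on BG1-Luc-4E2 reporter cells.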

Assay [18] is described as follows: qHTS assay to identify small molecule antagonists of the peroxisome proliferator-activated receptor gamma (PPARg) signaling pathway - cell viability counter screen (AID 743194). Also: nearly all actives have a fitted effect of over 55% in size. In short, it runs like this:
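Viability was measured as CellTiter-Glo luminescence in GeneBLAzer PPARg UAS-bla HEK293H cells. These cells had been exposed 17 h at 37 C to compounds together with rosiglitazone at 50 nM final, with the beta-lactamase readout taken in the same wells.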

Peroxisome proliferator-activated receptor gamma (Homo sapiens), sequence (P37231 whole entry, looked up): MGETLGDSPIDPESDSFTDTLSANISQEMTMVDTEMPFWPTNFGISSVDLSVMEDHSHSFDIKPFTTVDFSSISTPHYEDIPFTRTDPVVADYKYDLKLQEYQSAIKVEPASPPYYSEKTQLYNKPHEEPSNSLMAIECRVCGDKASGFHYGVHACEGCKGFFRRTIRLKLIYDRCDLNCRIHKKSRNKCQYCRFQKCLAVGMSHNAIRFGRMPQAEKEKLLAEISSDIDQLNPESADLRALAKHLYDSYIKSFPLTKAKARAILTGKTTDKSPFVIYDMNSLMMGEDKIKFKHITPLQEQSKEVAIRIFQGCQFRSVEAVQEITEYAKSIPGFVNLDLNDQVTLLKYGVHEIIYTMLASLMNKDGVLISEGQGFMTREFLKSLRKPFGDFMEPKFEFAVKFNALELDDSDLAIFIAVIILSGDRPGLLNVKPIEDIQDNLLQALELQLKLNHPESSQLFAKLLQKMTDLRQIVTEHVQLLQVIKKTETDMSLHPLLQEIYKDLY
Aryl hydrocarbon receptor (Homo sapiens), sequence (P35869 whole entry, looked up): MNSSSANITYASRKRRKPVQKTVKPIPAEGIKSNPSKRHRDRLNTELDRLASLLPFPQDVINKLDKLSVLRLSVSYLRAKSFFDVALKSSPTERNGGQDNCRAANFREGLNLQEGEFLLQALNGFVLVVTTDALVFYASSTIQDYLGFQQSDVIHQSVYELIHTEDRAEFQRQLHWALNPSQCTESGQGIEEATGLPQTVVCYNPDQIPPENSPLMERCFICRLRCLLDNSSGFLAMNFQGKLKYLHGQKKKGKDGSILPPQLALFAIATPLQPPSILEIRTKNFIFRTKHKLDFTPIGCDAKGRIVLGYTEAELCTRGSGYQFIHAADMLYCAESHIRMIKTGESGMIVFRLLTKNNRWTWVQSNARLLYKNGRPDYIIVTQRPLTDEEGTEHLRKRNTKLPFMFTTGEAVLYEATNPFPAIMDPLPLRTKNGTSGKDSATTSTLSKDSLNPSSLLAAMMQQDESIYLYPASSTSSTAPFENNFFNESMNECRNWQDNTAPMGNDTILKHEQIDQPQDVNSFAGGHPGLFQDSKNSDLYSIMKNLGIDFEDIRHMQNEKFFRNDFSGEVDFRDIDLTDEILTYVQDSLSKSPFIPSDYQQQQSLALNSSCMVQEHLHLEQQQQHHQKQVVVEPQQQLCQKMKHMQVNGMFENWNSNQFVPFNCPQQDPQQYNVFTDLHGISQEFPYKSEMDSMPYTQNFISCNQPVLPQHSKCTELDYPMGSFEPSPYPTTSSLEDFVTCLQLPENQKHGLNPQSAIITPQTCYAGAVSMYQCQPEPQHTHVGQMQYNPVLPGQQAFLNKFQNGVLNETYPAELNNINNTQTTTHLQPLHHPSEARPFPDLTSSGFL
Aromatase (Homo sapiens), sequence (P11511 whole entry, looked up): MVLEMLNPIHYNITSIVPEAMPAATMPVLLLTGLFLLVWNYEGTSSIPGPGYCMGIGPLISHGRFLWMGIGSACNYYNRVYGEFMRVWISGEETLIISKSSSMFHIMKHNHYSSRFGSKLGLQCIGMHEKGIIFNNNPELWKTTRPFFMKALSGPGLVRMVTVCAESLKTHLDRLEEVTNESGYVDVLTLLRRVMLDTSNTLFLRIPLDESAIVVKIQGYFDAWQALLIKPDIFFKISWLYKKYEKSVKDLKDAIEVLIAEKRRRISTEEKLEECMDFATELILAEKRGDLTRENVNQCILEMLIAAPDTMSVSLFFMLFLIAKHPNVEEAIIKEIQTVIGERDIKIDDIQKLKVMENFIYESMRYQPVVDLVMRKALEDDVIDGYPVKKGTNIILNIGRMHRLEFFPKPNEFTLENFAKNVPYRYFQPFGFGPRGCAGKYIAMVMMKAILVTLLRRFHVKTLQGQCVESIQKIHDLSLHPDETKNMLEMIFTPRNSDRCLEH
Estrogen receptor (Homo sapiens), sequence (P03372 whole entry, looked up): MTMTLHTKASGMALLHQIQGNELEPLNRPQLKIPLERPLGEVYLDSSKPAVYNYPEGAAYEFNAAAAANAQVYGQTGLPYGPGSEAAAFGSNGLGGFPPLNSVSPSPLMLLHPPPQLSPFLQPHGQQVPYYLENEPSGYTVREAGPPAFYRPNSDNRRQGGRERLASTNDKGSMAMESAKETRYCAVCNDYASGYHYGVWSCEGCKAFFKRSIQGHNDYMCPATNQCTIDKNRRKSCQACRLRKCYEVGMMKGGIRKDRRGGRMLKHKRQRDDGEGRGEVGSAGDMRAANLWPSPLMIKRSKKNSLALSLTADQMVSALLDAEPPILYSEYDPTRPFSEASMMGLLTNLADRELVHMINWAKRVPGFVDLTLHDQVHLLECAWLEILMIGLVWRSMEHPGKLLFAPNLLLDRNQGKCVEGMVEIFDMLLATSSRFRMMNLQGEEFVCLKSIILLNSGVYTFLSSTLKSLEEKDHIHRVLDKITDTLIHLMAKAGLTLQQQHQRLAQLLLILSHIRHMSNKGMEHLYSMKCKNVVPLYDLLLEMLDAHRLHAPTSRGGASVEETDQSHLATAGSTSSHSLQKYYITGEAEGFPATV

With `CCC(C)OC(=O)N1CCCCC1CCO` (centres undefined), the Potency result (in assay [1]; in [2]; in the assay with Aromatase (Homo sapiens); in assay [5]; in assay [6]; in assay [7]) was “inactive” each time. In addition, the Potency entry in assay [9] was “inactive”. The compound was called inactive in assay [3], in [4], in [8], in assay [10], in assay [11] and in assay [12].
For the compound `CCCCc1ccc(N)cc1`, the Potency result (in assay [1]; in assay [2]; in assay [13]; in [14]; with Aromatase (Homo sapiens); in [5]) was “inactive” each time. Besides, the Potency entry in [6], in [7] and in assay [9] was “inactive” in each case. Further, the outcome in [3], in assay [4], in [15], in assay [10], in assay [11] and in assay [12] was inactive.
Turning to `Cc1cc(C)cc(OCC2CNC(=O)O2)c1` (centres undefined), the Potency result in [1], in [2], in [13], in [14], in assay [16] and in assay [17] was “inactive” throughout. Also, the Potency entry (with Aromatase (Homo sapiens); in [5]; in [6]; in [7]; in assay [9]) was “inactive” in each case. For the same compound, the outcome in [3], in assay [4], in assay [15], in assay [10], in assay [11] and in [12] was inactive.
Turning to `Cn1ccc2cc3c(cc21)CCN3C(=O)Nc1cccnc1`, the Potency entry (in assay [1]; in [2]; with Aromatase (Homo sapiens); in assay [5]; in [7]; in assay [18]) was “inactive” each time. Also, the Potency result in assay [9] is “inactive”. The compound was called inactive in [3], in assay [4], in assay [8], in [10], in [11] and in [12]. Besides, the Potency is 5310 nM (active) in assay [16] and 335 nM (active) in assay [6].
Turning to `CCn1cc(C(=O)O)c(=O)c2cc(F)c(N3CCN(C)CC3)cc21`, the Potency result (in assay [1]; in assay [2]; in assay [14]; in assay [16]; in [17]; with Aromatase (Homo sapiens)) was “inactive” each time. In addition, the Potency entry in assay [5], in assay [6], in assay [7], in [18] and in [9] was “inactive” in each case. The compound was called inactive in [3], in assay [4], in [15], in [10], in assay [11] and in [12].
On to `CCCCC1CCCCC(=O)O1` (centres undefined), for which the Potency result (in [13]; in [14]; in assay [16]; in assay [17]; with Aromatase (Homo sapiens); in assay [5]) was “inactive” each time. Besides, the Potency result in assay [6], in [7] and in [18] was “inactive” in each case. Also, the result in [3], in [4], in assay [15], in assay [10] and in [11] was inactive.
For the compound `CC(=O)NC(Cc1ccccc1)C(=O)O` (centres undefined), the Potency result (in assay [2]; in assay [13]; in [14]; in assay [16]; in assay [17]; with Aromatase (Homo sapiens)) was “inactive” each time. Moreover, the Potency result in [5], in assay [6] and in assay [7] was “inactive” throughout. For the same compound, the result in [3], in assay [4], in assay [8], in [15], in [10] and in assay [11] was inactive. In addition, the compound was called inactive in [12].
`CC1(C)OC(=O)Nc2ccc(Br)cc21`: the Potency result in [18] and in assay [9] was “inactive” throughout. The call in assay [10] and in [12] was inactive.
Consider `Cc1cc(C)c(NC(=O)CN(CC(=O)O)CC(=O)O)c(C)c1Br`, for which the Potency entry (in assay [2]; in the assay with Aromatase (Homo sapiens); in [5]; in assay [6]; in assay [7]; in assay [9]) was “inactive” in each case. Moreover, the outcome in assay [3], in [4], in [8], in [15], in assay [10] and in assay [11] was inactive. In addition, the compound was called inactive in assay [12].
